Sampled rows, rich in hits. Any-hit rate of the full collection: about 3.5%.
TEAD-YAP inh: TEAD-YAP interaction inhibition; 640,000 compounds, 1.4% hits; inhibition, % at 9.12 µM; HEK-TIYL cells, TEAD-Gal4/YAP UAS-luciferase luminescence; in the data active = inhibition above about 32%;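 note: 0% = median of test compound wells and 100% = reference inhibitor wells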
GPR151 activ: activates the human receptor GPR151 | PathHunter beta-arrestin GPR151 cells, luminescence | activation, % at 11.2 µM | 650,000 compounds, 1% hits | AID 1508602; in the data active = activation above about 4.9%;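 note: 0% = median of compound wells and 100% = cells with positive control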
Target sequence (Q8TDV0 whole entry, looked up): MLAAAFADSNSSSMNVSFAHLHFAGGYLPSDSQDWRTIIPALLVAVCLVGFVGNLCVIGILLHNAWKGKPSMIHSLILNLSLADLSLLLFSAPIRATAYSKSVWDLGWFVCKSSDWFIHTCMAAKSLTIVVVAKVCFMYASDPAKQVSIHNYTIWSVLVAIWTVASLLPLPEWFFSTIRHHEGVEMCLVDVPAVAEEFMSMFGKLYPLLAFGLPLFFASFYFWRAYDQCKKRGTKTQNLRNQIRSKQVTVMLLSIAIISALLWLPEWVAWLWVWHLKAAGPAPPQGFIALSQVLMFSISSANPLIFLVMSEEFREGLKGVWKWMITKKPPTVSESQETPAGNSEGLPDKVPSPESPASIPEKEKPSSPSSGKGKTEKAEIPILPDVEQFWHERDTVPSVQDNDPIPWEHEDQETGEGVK
MITF primary: inhibitors of human MITF | O75030 | AlphaScreen MITF homodimerization, bead proximity signal | inhibition, % at 2.6 µM | 650,000 compounds, 0.91% hits | AID 1259374; in the data active = inhibition above about 50%;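 note: 0% = vehicle wells with protein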
FBW7 act: activators of human E3 ligase FBW7. Q969H0. AlphaScreen FBW7–phospho-cyclin E peptide binding, activator screen. normalized activity (activation), % at 26.1 µM. 650,000 compounds, 0.13% hits. AID 1259310; in the data active = normalized activity above about 1.9%;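 note: purified mutant Fbw7 with reduced substrate affinity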
* = called active by the depositor; ! = a repeat was not active.

SMILES	TEAD-YAP inh	GPR151 activ	MITF primary	FBW7 act
CCOc1cccc(/C=N/NC(=O)c2cccs2)c1O	50*	-2	39	0
CN(C)/C=C1/S/C(=N/S(=O)(=O)c2ccccc2)N(C2CCCCC2)C1=O	-7	-1	3	2.5*
O=C1CC[C@@H](C(=O)N2CCC(Oc3ccc(C(=O)NCCc4ccccc4)cc3)CC2)N1	40*	0	0	0
COCCn1c(SCC(=O)NC(C)c2ccccc2)nnc1-c1ccc(Cl)cc1 (configuration not stated)	5	-1	17	0
COc1ccc([N+](=O)[O-])cc1NC(=O)COc1ccc(Br)cc1C	84*	0	-8	0
CC(C)NC(=O)C1CCCN(S(=O)(=O)c2cccs2)C1 (configuration not stated)	2	0	-7	0
Cc1cnc(Nc2ccccn2)nc1NCc1cccc(C(F)(F)F)c1	47*	4	3	0
CCCC(=O)NC(c1cccc([N+](=O)[O-])c1)c1ccc2cccnc2c1O (configuration not stated)	66*	1	31	-2
NC(=O)c1ccccc1NC(=O)c1ccc(-c2ccccc2)cc1	-18	-1	1	0
Nc1c(C(=O)Nc2cc(Cl)cc(Cl)c2)sc2nc3c(c(-c4cccs4)c12)CCCC3	-18	1	0	0
COc1cc(/C=C2\N=C(c3cccc(F)c3)OC2=O)cc(OC)c1OC	4	0	9	0
N#C/C(=C/c1ccccn1)c1ccc([N+](=O)[O-])cc1	-6	-1	-7	0
O=C(Nc1nc2ccccc2s1)c1ccc(Cl)cc1Cl	81*	-8	-7	0
COc1ccc(-c2noc(COc3cccc(C)c3C)n2)cc1	-3	2	1	0
O=C1NC(=O)C(CC(=O)N2Cc3ccccc3OC(c3ccccc3)C2)N1 (configuration not stated)	-17	0	9	0
O=C(O)CCCn1c(=O)oc2ccccc21	-2	0	4	2
COCCNc1ncnc2scc(-c3ccccc3)c12	36*	1	-9	0
O=c1cc(-c2ccccc2)[nH]c2ccccc12	46*	1	-4	0
O=C(NC1CC1)c1ccc(CS(=O)(=O)Cc2ccccc2Cl)o1	5	-1	11	0
N#CC1=C(N)Oc2cc(N)ccc2C1c1ccc(Br)cc1 (configuration not stated)	1	-1	12	0
CCOc1ccc(-c2n[nH]c3c2C(c2cc(OC)ccc2OC)NC3=O)cc1 (configuration not stated)	51*	1	4	0
O=C1C(=O)N(c2nc3ccccc3s2)C(c2ccccc2Cl)/C1=C(\O)c1ccccc1 (configuration not stated)	-80	-1	14	0
COc1ccc(/C(C)=N/Nc2nc(-c3cccnc3)nc3ccccc23)cc1OC	33*	-2	24	0
CCC[C@@H]1NC(=O)[C@@H]2C[C@H](NC(=O)Nc3ccc(Cl)cc3C)CN2C1=O	6	0	5	0
O=S(=O)(Nc1ccc(Cc2ccncc2)cc1)c1ccc(Cl)cc1	38*	2	5	0
SMILES	TEAD-YAP inh	GPR151 activ	MITF primary	FBW7 act
Cc1ccc(C2CC(C(F)(F)F)n3ncc(C(=O)Nc4ccc(Cl)c(C(F)(F)F)c4)c3N2)cc1 (configuration not stated)	-2	1	13	0
O=C(CCl)NCCOc1ccccc1	36*	0	-9	0
COc1ccc(CCNC(=O)c2ccc(NS(=O)(=O)c3ccccc3)cc2)cc1OC	14	0	7	0
Cc1oc(-c2ccc(Cl)cc2)nc1CS(=O)CC(=O)NC1CCCCCC1 (configuration not stated)	-12	0	8	0
COc1ccc(N2C(N)=C(C#N)C(c3ccc(OC)c(OC)c3)C3=C2CCCC3=O)cc1 (configuration not stated)	62*	0	-3	0
COc1ccc(OCCn2cc(C(=S)N3CCOCC3)c3ccccc32)cc1	32*	1	3	0
COc1ccc(Cl)cc1NC(=O)n1cc(C)cn1	6	-1	6	0
C=C(C)CNC(=S)Nc1ccccn1	9	0	-5	0
CCOc1ccc(-c2cn3ccsc3n2)cc1	43*	-2	12	0
O=C1N[C@@H](Cc2cnc[nH]2)C(=O)N2CCN(Cc3cccs3)C[C@H]12	6	1	7	0
O=S(=O)(c1cccs1)N1CCN(Cc2ccc3c(c2)OCO3)CC1	0	2	1	0

Screening data as filed in PubChem BioAssay.
